A short description of assay [1]: qHTS of pediatric cancer cell lines to identify multiple opportunities for drug repurposing: Primary screen for BT-12 cells (AID 1347101). Further: nearly all actives have a fitted effect of over 25% in size. Further: potency means the concentration at half of the fitted maximal effect. An outline of the steps: (§1)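 Cells (500-1,000/well) rested 5 h, then received compounds for 48 h; metabolically active cells were measured by CellTiter-Glo luminescence. Final concentrations spanned up to 46 µM (MIPE, 11-point) or 0.59 nM-46 µM (NPC, 8-point) in primary screens, 11-point in follow-ups.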
For orientation: In qHTS, concentration-response curves come from the screen itself.

A short description of assay [2]: qHTS of pediatric cancer cell lines to identify multiple opportunities for drug repurposing: Primary screen for Rh18 cells (AID 1347102). Further: nearly all actives have a fitted effect of over 65% in size. Further: potency means the concentration at half of the fitted maximal effect. In outline: as §1
Assay [3] in a line: qHTS of pediatric cancer cell lines to identify multiple opportunities for drug repurposing: Primary screen for OHS-50 cells (AID 1347103). Further: nearly all actives have a fitted effect of over 40% in size. Further: potency means the concentration at half of the fitted maximal effect. An outline of the steps:
as §1

Assay [4] can be described thus: qHTS of pediatric cancer cell lines to identify multiple opportunities for drug repurposing: Primary screen for MG 63 (6-TG R) cells (AID 1347105). Further: nearly all actives have a fitted effect of over 50% in size. Further: potency means the concentration at half of the fitted maximal effect. An outline of the steps: (§2)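 Primary screen of approved and investigational compounds on cells in growth media at 37 degrees C, 5% CO2. MIPE set at 11-point and NPC set at 8-point dilutions; viability scored by ATP-based luminescence at 48 hours.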

Assay [5] can be described thus: qHTS of pediatric cancer cell lines to identify multiple opportunities for drug repurposing: Primary screen for control Hh wild type fibroblast cells (AID 1347106).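 Further: series mostly up to about 46 µM; a drop in luminescence marks cytotoxicity and a rise apparent proliferation; nearly all actives have a fitted effect of over 55% in size.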 An outline of the steps:
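Viability after 48 h compound treatment at 37C, 500-1,000 cells/well, read as ATP luminescence with CellTiter-Glo. Primary screens used 11-point (MIPE, 0.78 nM-46 µM) or 8-point (NPC, 0.59 nM-46 µM) final concentrations; follow-up screens used 11-point dilutions.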

The nature of assay [6]: qHTS of pediatric cancer cell lines to identify multiple opportunities for drug repurposing: Primary screen for Rh30 cells (AID 1347107). Further: series mostly up to about 46 µM; nearly all actives have a fitted effect of over 75% in size. An outline of the steps: as §1
Assay [7] is described as follows: qHTS of pediatric cancer cell lines to identify multiple opportunities for drug repurposing: Primary screen for Rh41 cells (AID 1347108). Further: nearly all actives have a fitted effect of over 70% in size. Further: potency means the concentration at half of the fitted maximal effect. An outline of the steps: as §2
A short description of assay [8]: qHTS of pediatric cancer cell lines to identify multiple opportunities for drug repurposing: Primary screen for RD cells (AID 1347104). Further: nearly all actives have a fitted effect of over 55% in size. Further: potency means the concentration at half of the fitted maximal effect. In outline: as §2
A short description of assay [9]: qHTS of pediatric cancer cell lines to identify multiple opportunities for drug repurposing: Confirmatory screen for A673 cells (AID 1347110).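 Further: potency means the concentration at half of the fitted maximal effect; cells exposed to compound for 48 h before the viability read; nearly all actives have a fitted effect of over 65% in size.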 In outline: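 qHTS titration format: primary MIPE 0.78 nM-46 µM (11 pts), NPC 0.59 nM-46 µM; confirmation 11 pts. 48 h, CTG luminescence.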
Assay [10] can be described thus: qHTS of pediatric cancer cell lines to identify multiple opportunities for drug repurposing: Confirmatory screen for SK-N-MC cells (AID 1347111).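 Further: cells exposed to compound for 48 h before the readout; nearly all actives have a fitted effect of over 70% in size.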 Further: potency means the concentration at half of the fitted maximal effect. An outline of the steps:
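Seed 500-1,000 cells/well; rest 5 h at 37 degrees C. Pin-transfer compounds, 11-point titration. Incubate 48 h. Add CellTiter-Glo, 15 min RT, read luminescence.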

A short description of assay [11]: qHTS of pediatric cancer cell lines to identify multiple opportunities for drug repurposing: Confirmatory screen for LAN-5 cells (AID 1347113). Further: nearly all actives have a fitted effect of over 65% in size. Further: potency means the concentration at half of the fitted maximal effect. An outline of the steps: as §1
Assay [12] is described as follows: qHTS of pediatric cancer cell lines to identify multiple opportunities for drug repurposing: Confirmatory screen for DAOY cells (AID 1347114). Further: nearly all actives have a fitted effect of over 65% in size. Further: potency means the concentration at half of the fitted maximal effect. An outline of the steps:
(§3)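 Viability measured as metabolically active cells via CellTiter-Glo luminescence following 48 hours of compound exposure, 11-point dilutions in confirmatory testing. 500-1,000 cells/well plated 5 hours before dosing; controls were DMSO and 2.3 µM bortezomib.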

A short description of assay [13]: qHTS of pediatric cancer cell lines to identify multiple opportunities for drug repurposing: Confirmatory screen for TC32 cells (AID 1347118). Further: potency means the concentration at half of the fitted maximal effect. An outline of the steps:
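qHTS, TC32, 48 h drug treatment, CellTiter-Glo luminescence as a proxy for metabolically active cells; primary top concentration 46 µM (MIPE 11-pt, NPC 8-pt); confirmatory 11-pt.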

Assay [14] in a line: qHTS of pediatric cancer cell lines to identify multiple opportunities for drug repurposing: Confirmatory screen for MG 63 (6-TG R) cells (AID 1347119). Further: nearly all actives have a fitted effect of over 55% in size. In outline: as §1
Assay [15] can be described thus: qHTS of pediatric cancer cell lines to identify multiple opportunities for drug repurposing: Confirmatory screen for NB1643 cells (AID 1347109). Further: nearly all actives have a fitted effect of over 45% in size. Further: potency means the concentration at half of the fitted maximal effect. In outline:
as §1

Assay [16] can be described thus: qHTS of pediatric cancer cell lines to identify multiple opportunities for drug repurposing: Confirmatory screen for BT-12 cells (AID 1347112). Further: nearly all actives have a fitted effect of over 55% in size. Further: potency means the concentration at half of the fitted maximal effect. In outline: as §1
A short description of assay [17]: qHTS of pediatric cancer cell lines to identify multiple opportunities for drug repurposing: Confirmatory screen for NB-EBc1 cells (AID 1347115).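 Further: cells exposed to compound for 48 h before the viability read; nearly all actives have a fitted effect of over 45% in size.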 Further: potency means the concentration at half of the fitted maximal effect. In outline:
as §1

Assay [18] can be described thus: qHTS of pediatric cancer cell lines to identify multiple opportunities for drug repurposing: Confirmatory screen for BT-37 cells (AID 1347117). Further: nearly all actives have a fitted effect of over 55% in size. Further: potency means the concentration at half of the fitted maximal effect. In outline:
as §1

Assay [19] can be described thus: qHTS of pediatric cancer cell lines to identify multiple opportunities for drug repurposing: Confirmatory screen for SJ-GBM2 cells (AID 1347116). Further: nearly all actives have a fitted effect of over 60% in size. In outline: as §3

Results on 23 compounds are retold here after PubChem BioAssay (NCATS).

Each structure is given as a SMILES string. Several values for one entry are separate records, joined by “and”; a condition that tells them apart may be missing. Equal entries are not always repeated. Inconclusive results are not listed. Activity calls are given as the source filed them. The call rests on the fitted dose curve; in most records, active means well fitted curve in the direction sought with a large enough effect; inconclusive means small, poorly fitted or top-dose-only effect, or another doubt; inactive means no such curve, though single readings can be large; an effect the other way counts as inactive or inconclusive.

On to `Cc1cc(C(C)(C)C)c(O)c(C)c1CC1=NCCN1`, for which the Potency entry in [1], in assay [2], in [3], in assay [4], in assay [5] and in assay [7] was “inactive” each time. Besides, in assay [6], the compound was classed as inactive.

Regarding `Fc1ccc([C@@H]2CCNC[C@H]2COc2ccc3c(c2)OCO3)cc1`, the Potency result in assay [1], in [4], in assay [5] and in [7] was “inactive” in each case. For the same compound, the call in assay [6] was inactive.

In the case of `CN1CCN(C2=Nc3cc(Cl)ccc3Nc3ccccc32)CC1`, the Potency result in assay [1], in [2], in [4], in assay [5] and in assay [7] was “inactive” throughout. The compound was called inactive in assay [6].

Regarding `CN(Cc1cnc2nc(N)nc(N)c2n1)c1ccc(C(=O)N[C@@H](CCC(=O)O)C(=O)O)cc1`, the Potency was 0.0062 µM (active) in assay [1]; 0.0098 µM (active) in assay [3]; 0.0106 µM (active) in assay [8]; 0.0329 µM (active) in assay [9]; 0.0369 µM (active) in assay [10]; 0.117 µM (active) in assay [12]. In [13], the Potency is 0.0369 µM (active). For the same compound, the Potency result in assay [2], in [4], in assay [5], in [7], in assay [11] and in [14] was “inactive” throughout. In addition, the call in assay [6] was inactive.

As to `CC1(CN2CCC(n3c(=O)[nH]c4ccccc43)CC2)OCc2ccccc2-n2cccc21` (configuration not stated), the Potency entry in assay [1], in assay [2], in assay [4] and in assay [5] was “inactive” each time. Besides, in assay [6], the outcome was inactive.

`CC(C)NCC(O)c1ccc(O)c(O)c1` (configuration not stated): the Potency entry in assay [1], in assay [3], in [5], in assay [15], in assay [12] and in [17] was “inactive” in each case. In assay [6], the outcome was inactive. Besides, the values for the Potency in [10], in assay [16] and in [18] were 2.33 µM (active), 4.14 µM (active) and 5.22 µM (active), respectively.

Regarding `CN(C)CCC=C1c2ccccc2C=Cc2ccccc21`, the Potency result in [2], in assay [4], in assay [5] and in assay [7] was “inactive” in each case. The Potency in [3] was 27.6 µM (active). Also, the compound was classed as inactive in assay [6].

For the compound `CNCCCC12CCC(c3ccccc31)c1ccccc12`, the Potency was 18.8 µM (active) and 18.7 µM (active) in [2]; 27.6 µM (active) and 24.3 µM (active) in assay [3]; 29.6 µM (active) in assay [8]; 16.8 µM (active) in [4]. The Potency result in assay [5] was “inactive”. In addition, the compound was classed as inactive in assay [6].

Consider `Nc1nc2c(ncn2COC(CO)CO)c(=O)[nH]1`, for which the Potency entry in [2], in [8] and in assay [5] was “inactive” each time. The compound was called inactive in assay [6].

In the case of `O=C(c1ccc(OCCN2CCCCC2)cc1)c1c(-c2ccc(O)cc2)sc2cc(O)ccc12`, the Potency in assay [3] was 27.6 µM (active) and 24.3 µM (active); in assay [8], 23.7 µM (active) and 18.7 µM (active); in assay [4], 26.6 µM (active) and 18.7 µM (active); in assay [9], 20.8 µM (active); in [10], 16.5 µM (active); in [12], 32.9 µM (active). Also, the Potency in assay [13] is 16.5 µM (active). Moreover, the Potency entry in [5], in assay [7] and in assay [17] was “inactive” each time. Besides, in assay [6], the outcome was inactive.

Take `CC(COc1ccccc1)N(CCCl)Cc1ccccc1` (configuration not stated): the Potency in assay [1] is 9.68 µM (active); in assay [3], 24.3 µM (active); in assay [15] it was 16.5 µM (active); in assay [10], 10.4 µM (active); in [11], 20.8 µM (active); in assay [18], 18.5 µM (active). Also, the Potency in assay [13] is 7.37 µM (active). Besides, the Potency entry in [2], in [8], in assay [4], in [5] and in assay [7] was “inactive” each time. In addition, in [6], the compound was classed as inactive.

As to `NC(=O)NO`, the Potency entry in assay [2], in assay [5], in assay [15], in [10], in assay [16] and in assay [11] was “inactive” in each case. Further, the Potency result in [12], in [17], in [18] and in assay [14] was “inactive” in each case. Also, the outcome in assay [6] was inactive. Besides, the Potency in [9] is 0.414 µM (active); in [13] it was 20.8 µM (active).

For the compound `O=c1c(-c2ccc(O)cc2)coc2cc(O)cc(O)c12`, the Potency entry in assay [1], in assay [2], in [8], in [4], in assay [5] and in [7] was “inactive” throughout. Further, the compound was classed as inactive in [6].

With `CC(CCc1ccc(O)cc1)NCCc1ccc(O)c(O)c1` (configuration not stated), the Potency in assay [2] was 20.9 µM (active); in assay [10], 9.27 µM (active); in assay [17], 5.85 µM (active); in assay [13], 20.8 µM (active). In addition, the Potency result in assay [3], in assay [4], in [5], in assay [7], in assay [15] and in assay [11] was “inactive” throughout. Besides, the Potency result in [12] and in assay [14] was “inactive” each time. Besides, in [6], the result was inactive.

`NC(CO)C(=O)NNCc1ccc(O)c(O)c1O` (configuration not stated): the Potency entry in assay [1], in [2], in [3], in assay [4], in assay [5] and in [7] was “inactive” each time. The result in assay [6] was inactive.

`CCCNCC(O)COc1ccccc1C(=O)CCc1ccccc1` (configuration not stated): the Potency in assay [8] was 33.2 µM (active). The Potency result in [4], in assay [5] and in assay [7] was “inactive” throughout. Moreover, the compound was called inactive in assay [6].

Turning to `CN(C)CCCN1c2ccccc2CCc2ccc(Cl)cc21`, the Potency in [1] is 19.3 µM (active) and 15.5 µM (active); in [3], 13.7 µM (active) and 17.4 µM (active); in assay [8], 1.48 µM (active); in assay [12] it was 20.8 µM (active). Further, the compound was called inactive in assay [6]. Also, the Potency entry in assay [7], in assay [17], in [19] and in assay [13] was “inactive” in each case.

For the compound `Cn1cnc2c1c(=O)[nH]c(=O)n2C`, in assay [5], the Potency entry was “inactive”. Further, the compound was called inactive in assay [6].

Take `CN1CCN2c3ccccc3Cc3ccccc3C2C1` (configuration not stated): the Potency result in assay [1], in assay [2], in assay [8], in assay [4], in assay [5] and in [7] was “inactive” each time. Also, the compound was called inactive in assay [6].

In the case of `CN1CCC(=C2c3ccccc3CC(=O)c3sccc32)CC1`, the Potency entry in assay [1], in assay [2], in assay [5] and in assay [7] was “inactive” throughout. The Potency in [4] was 23.5 µM (active). Further, the call in assay [6] was inactive.

Consider `CC(C)C(=O)Nc1ccc([N+](=O)[O-])c(C(F)(F)F)c1`, for which the Potency in assay [1] is 11 µM (active); in assay [3], 24.6 µM (active) and 432 nM (active); in assay [7] it was 11.8 µM (active); in [9], 10.4 µM (active); in assay [12] it was 16.5 µM (active). In addition, the Potency result in assay [2], in [15], in assay [11] and in assay [17] was “inactive” in each case. The call in assay [6] was inactive.

Turning to `CN1CCC(=C2c3ccccc3C=Cc3ccccc32)CC1`, the Potency in assay [3] was 13.8 µM (active) and 19.3 µM (active). In addition, the Potency entry in [4], in assay [5] and in assay [7] was “inactive” throughout. Besides, the result in assay [6] was inactive.

For `O=C(CCCN1CCC(O)(c2ccc(Cl)cc2)CC1)c1ccc(F)cc1`, the Potency result in assay [2], in assay [3], in assay [4], in [5] and in assay [7] was “inactive” in each case. Also, the compound was classed as inactive in assay [6].
